# Mcl1-Noxa inh: disrupts binding of human Mcl-1 to Noxa peptide; 220,000 compounds, 1.5% hits; inhibition, % at 21.7 µM; TR-FRET Mcl-1/Noxa peptide binding, 2 h; Q07820;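 active = compounds that cut the protein-peptide binding signal by more than 50% relative to plate controls in a single-dose test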;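 note: His-tagged Mcl-1 with rhodamine Noxa BH3 peptide and terbium anti-His antibody; 0% = Mcl-1 plus Noxa peptide wells and 100% = peptide-only wells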
# MCL1 BIM primary: disrupts human MCL1 binding to BIM-BH3 peptide; Q07820; GST-MCL1 / FITC-Bim-BH3 fluorescence polarization; inhibition, % at 10.9 µM; 320,000 compounds, 0.68% hits; AID 2057;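 active = inhibition above the mean inhibition of all tested compounds plus 3 SD, set per campaign, cut at about 40% in these data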;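 note: 0% = DMSO wells and 100% = unlabeled Bim-BH3 peptide control; higher means more loss of mP so more displacement of Bim peptide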
# eIF4E-4G inh: eIF4E/eIF4G interaction inhibition in translation initiation; P63073+Q04637; TR-FRET eIF4E-eIF4GI(517-606) binding, 2 h; inhibition, % at 21.7 µM; 220,000 compounds, 0.37% hits; AID 782;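 active = inhibition above about 30%, limit read from the data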;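 note: 0% = full FRET control wells and 100% = background wells lacking eIF4GI fragment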
# Bim-Mcl-1: inhibitors of Bim-Mcl-1 interaction, human; Q07820; Bead-based flow cytometry, Bim peptide-Mcl-1 binding; inhibition, % at 10 µM; 190,000 compounds, 0.1% hits; AID 1009; in the data active = inhibition above about 40%;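 note: 0% = no compound tracer wells and 100% = peptide blocker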
# Mcl1 Bid PPI: disrupts binding of human Mcl-1 to Bid peptide. TR-FRET Mcl-1/Bid-Dy647 peptide binding, 1536-well. inhibition, % at 21.7 µM. 220,000 compounds, 0.97% hits. AID 1021;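 active = compounds that cut the binding signal by more than half at the single screening dose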;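 note: His-tagged Mcl-1 with europium anti-His antibody binding Bid BH3 peptide; 0% = Mcl-1 plus peptide wells and 100% = peptide-only wells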
# 14-3-3 Bad inh: disrupts binding of bovine 14-3-3 zeta to phospho-Bad peptide; inhibition, % at 21.7 µM; TR-FRET 14-3-3zeta/Dy647-pBad peptide displacement, 1 h; P63103; 220,000 compounds, 0.71% hits;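 active = inhibition above about 70%, limit read from the data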;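 note: 0% = full 14-3-3 plus peptide FRET controls and 100% = background without 14-3-3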
# Numbers without * were called inactive; x = no result shown. Compounds with a hit are over-represented: about 2.6% of the library has one in this group of screens.
SMILES,Mcl1-Noxa inh,MCL1 BIM primary,eIF4E-4G inh,Bim-Mcl-1,Mcl1 Bid PPI,14-3-3 Bad inh
Cc1c(Cl)cnc(NC(=O)COC(=O)CCS(=O)(=O)c2ccccc2)c1Cl,28.3,13.6,4.2,-2.0,-23.6,-17.0
Cc1ccc2cccc(OCc3cccc([N+](=O)[O-])c3)c2n1,x,9.0,x,x,x,x
COc1cc(/C=N/NC(=O)CCOc2ccccc2C)cc(Br)c1O,66.8*,11.9,12.1,-1.0,-29.6,-18.6
OC(CNC1CCCCC1)COCCOc1ccc(Br)cc1 (configuration not stated),21.0,4.9,-1.2,49.0*,-8.0,19.9
Cc1ccc(C(=O)Nc2c(-c3cccs3)c(=O)c3ccccc3n2C)cc1,-0.1,-0.2,-30.3,1.0,66.3*,18.9
COc1ccc(CCC(=O)O)c(O)c1,0.3,5.9,-16.4,x,-48.4,0.1
CCOc1ccc(/C=N/NC(=O)c2ccccc2O)cc1CN1CC2CC(C1)c1cccc(=O)n1C2 (configuration not stated),x,11.8,x,x,x,x
CC(C)C(=O)NNS(=O)(=O)c1ccccc1,3.5,9.4,2.4,0.0,-16.5,-3.0
COc1cc(/C=N/NC(=O)c2ccc(COc3cc(C)ccc3C(C)C)cc2)cc(OC)c1O,51.1*,7.4,0.0,-5.0,-42.8,-32.2
NS(=O)(=O)c1cc(C(=O)N=Nc2c(O)[nH]c3ccccc23)ccc1Cl,51.0*,7.7,-7.8,x,-1.1,5.3
CCN=C1SC(C(=O)Nc2ccc(OCC)cc2)CC(=O)N1CC (configuration not stated),10.5,1.6,0.2,0.0,-22.4,-11.4
CCNc1nnc(SCC(=O)N2c3ccccc3NC(=O)CC2C)s1 (configuration not stated),x,5.0,x,x,x,x
NC(=O)Cn1c(=O)n(CCC(=O)Nc2ccc(F)cc2)c(=O)c2sccc21,x,8.6,x,x,x,x
CC(=O)Nc1ccc(S(=O)(=O)N2CCN(C(=O)c3ncoc3-c3ccc(F)cc3)CC2)cc1,x,0.5,x,x,x,x
CC(C)=C1C(=O)NN(c2ccc(C)c(Cl)c2)C1=O,-12.8,1.3,-3.2,45.0*,-20.2,-8.7
CCN(C(=O)Cc1ccccc1OC)c1nnc(-c2ccncc2)s1,3.9,-8.7,-6.2,1.0,13.4,79.3*
Cc1cc(C)cc(NC(=O)c2ccccc2CC[N+](=O)[O-])c1,-28.7,-1.7,76.4*,0.0,-3.1,0.0
Cc1sc2ncnc(NCC(c3ccco3)N(C)C)c2c1C (configuration not stated),-8.1,-2.5,3.5,0.0,49.1,81.9*
CCOC(=O)N1CCC(N2C(=O)c3ccccc3C2Nc2ccc(S(=O)(=O)N(CC)CC)cc2)CC1 (configuration not stated),-2.0,7.3,2.7,21.0,-8.3,-5.5
S=c1[nH]nc(-c2ccccc2)n1/N=C/c1ccc(-c2ccccc2Cl)o1,63.9*,-11.3,9.6,-3.0,34.1,26.2
CCC(C)(C)n1nnnc1C(c1cccc(C#N)c1)N1CCN(c2cccc(C)c2C)CC1 (configuration not stated),70.4*,-4.1,9.1,-3.0,-10.5,-20.1
O=C(Nc1ccc(S(=O)(=O)Nc2ncccn2)cc1)c1ccc2ncsc2c1,59.6*,-0.9,51.4*,x,89.9*,80.7*
COc1cc(/C=N/NC(=O)C2COc3ccccc3O2)ccc1O (configuration not stated),3.7,-4.1,1.6,x,-35.6,-15.3
CCOc1ccc(CN(C)C(=O)c2cccc(S(=O)(=O)N3CCCC3)c2)cc1OC,x,15.1,x,x,x,x
CCCOc1ccc(CNC(=O)C2CCN(C(=O)N3CCOc4ccccc43)CC2)cc1,x,1.0,x,x,x,x
SMILES,Mcl1-Noxa inh,MCL1 BIM primary,eIF4E-4G inh,Bim-Mcl-1,Mcl1 Bid PPI,14-3-3 Bad inh
O=c1oc2ccccc2nc1/C=C(O)/C=C/c1ccc(F)cc1,22.3,-34.3,-7.2,-2.0,-47.5,0.6
O=C(c1ccc(Cl)cc1)n1c(NCc2ccccc2)n[nH]c1=S,-5.4,4.5,-0.1,-4.0,-48.3,82.5*
N#C/C(C(=O)c1ccccc1)=C1/SC=C(N)N1c1ccccc1,55.2*,x,0.4,-3.0,15.4,-10.5
O=C(CN1C(=O)NC2(CCCCC2)C1=O)NCc1ccc2c(c1)OCO2,2.5,-1.4,-2.2,1.0,-25.3,-7.0
OCc1ccc2c(c1)c(-c1ccc3c(c1)OCCO3)c(-c1ccccc1)n2-c1ccccc1,x,1.1,x,x,x,x
CN(CCOc1ccccc1Cl)Cc1ccccc1,x,3.6,x,x,x,x
